# Screening data deposited in PubChem BioAssay by National Center for Advancing Translational Sciences (NCATS).
# A selection: hits, their analogues and other compounds. The true share with any hit is near 10%.
# HP1b binding inh: HTS for Inhibitors of HP1-beta Chromodomain Interactions with Methylated Histone Tails | Chromobox protein homolog 1 (Homo sapiens), P83916 | hit rate 0.56% among 390,000 | AlphaScreen HP1-beta / biotin-H3K9me3 peptide binding | Potency, µM (series often up to 114 µM), usual class: inhibitors; also: nearly all actives have a fitted effect of over 70% in size
#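 AlphaScreen: HP1-beta (50 nM) preformed 30 min with biotin-H3(1-18)K9me3 peptide (50 nM) in PBS pH 7.4, 0.01% Tween-20. Compound added for 30 min at RT, then streptavidin donor/nickel chelate acceptor beads (10 ug/mL) for 30 min.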
# JMJD2A Tudor inh: qHTS Assay for Inhibitors of JMJD2A-Tudor Domain | AlphaScreen JMJD2A-Tudor / H3K4me3 peptide binding | Potency, µM (highest dose often 114 µM), actives largely listed as inhibitors | hit rate 4.4% among 390,000; also: nearly all actives have a fitted effect of over 50% in size
# GLS inh: qHTS for Inhibitors of Glutaminase (GLS). hit rate 0.21% among 410,000. Glutaminase kidney isoform, mitochondrial (Homo sapiens), O94925. GLS enzymatic activity, qHTS titration. Potency, µM (series often up to 45.5 µM), actives largely listed as inhibitors
# Target sequence (O94925 whole entry, looked up, canonical isoform): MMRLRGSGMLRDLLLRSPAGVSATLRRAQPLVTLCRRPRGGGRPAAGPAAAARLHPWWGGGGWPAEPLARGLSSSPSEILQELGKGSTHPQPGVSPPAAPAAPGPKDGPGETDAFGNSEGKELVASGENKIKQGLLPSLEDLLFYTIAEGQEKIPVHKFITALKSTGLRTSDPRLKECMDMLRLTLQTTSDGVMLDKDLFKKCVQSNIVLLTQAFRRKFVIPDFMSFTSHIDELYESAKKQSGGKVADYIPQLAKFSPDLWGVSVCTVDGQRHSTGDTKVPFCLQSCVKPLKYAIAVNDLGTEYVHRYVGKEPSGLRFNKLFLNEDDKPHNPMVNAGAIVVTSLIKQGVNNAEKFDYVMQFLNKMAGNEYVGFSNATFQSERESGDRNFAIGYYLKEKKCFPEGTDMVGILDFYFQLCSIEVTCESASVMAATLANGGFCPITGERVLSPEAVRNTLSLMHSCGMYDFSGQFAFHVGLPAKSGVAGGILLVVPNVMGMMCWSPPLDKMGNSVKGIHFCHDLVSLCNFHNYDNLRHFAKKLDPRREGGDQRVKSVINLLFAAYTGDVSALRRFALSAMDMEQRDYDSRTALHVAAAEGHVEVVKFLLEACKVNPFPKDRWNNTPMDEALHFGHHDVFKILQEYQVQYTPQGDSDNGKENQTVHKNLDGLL
#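 Compounds were pin-transferred onto hKGA, after which L-glutamine (1 mM solution) and a detection mix of glutamate oxidase, HRP and Amplex Red were added. Initial and 30 min RT fluorescence reads were collected.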
# BAZ2B inh: qHTS Assay for Inhibitors of BAZ2B; Bromodomain adjacent to zinc finger domain protein 2B (Homo sapiens), Q9UIF8; AlphaScreen BAZ2B-H3K14Ac peptide displacement; hit rate 4.4% among 360,000; Potency, µM (doses to about 114 µM), actives largely listed as inhibitors; also: nearly all actives have a fitted effect of over 60% in size
#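 AlphaScreen displacement of biotin-H3(5-23)K14Ac peptide (50 nM final) from BAZ2B (50 nM final) in PBS pH 7.4, 0.01% Tween-20; complex preformed 30 min RT, then compounds (top 110 uM) 30 min RT, beads 20 min dark.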
# G9a block: qHTS Assay for Inhibitors of Histone Lysine Methyltransferase G9a; Histone-lysine N-methyltransferase EHMT2 (Homo sapiens), Q96KQ7; G9a H3K9 monomethylation, AlphaScreen, 2 h; Potency, µM (top dose mostly 102 µM), hits mostly inhibitors; hit rate 8.8% among 350,000; AID 504332, 2011; also: nearly all actives have a fitted effect of over 75% in size
#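 Enzyme 20 nM + cpd, 15 min RT; add b-H3K9 pep 500 nM / SAM 20 uM; 2 h RT; anti-H3K9me1 Ab 0.5 ug/mL + SA donor / anti-rabbit acceptor beads 20 ug/mL each, 10 min; AlphaScreen read.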
# L3MBTL1 inh: qHTS Assay for the Inhibitors of L3MBTL1 | hit rate 0.66% among 230,000 | Potency, µM (series often up to 57.1 µM), actives largely listed as inhibitors | AlphaScreen L3MBTL1–H3K9me1 peptide binding | Lethal(3)malignant brain tumor-like protein 1 (Homo sapiens), Q9Y468; also: nearly all actives have a fitted effect of over 60% in size
#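 L3MBTL1 50 nM + b-AHA-H3(1-15)K9me1 75 nM, 30 min RT; compound added, 30 min RT; streptavidin donor/Ni-chelate acceptor beads 10 ug/mL each final, 30 min RT dark; AlphaScreen read.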
# Numbers stand for hits; . = inactive; ? = inconclusive; / = not tested or not shown; [ ] = dose if it differs, or a comment. Calls follow the shape of the dose curve; as a rule, active = well fitted curve in the direction sought with a large enough effect; inconclusive = small, poorly fitted or top-dose-only effect, or another doubt; inactive = no such curve, though single readings can be large; an effect the other way counts as inactive or inconclusive.
SMILES,HP1b binding inh,JMJD2A Tudor inh,GLS inh,BAZ2B inh,G9a block,L3MBTL1 inh
CN(C)CCCN1C(=O)c2oc3ccc(Cl)cc3c(=O)c2C1c1cccnc1 (stereo not given),.,.,.,.,50µM,.
CN(C)c1ccc(N=Nc2ccc3ncccc3c2)cc1,?,3.2µM,.,/,/,/
Cc1cc2ccccc2n1CCNC(=O)C1CC1,.,?,.,.,71µM,.
COc1ccc(-c2ccc(N(C)C)cc2)cc1C1C2C=CCC(C)C2C(=O)N1Cc1ccccc1 (stereo not given),.,7.1µM,/,/,/,/
Cc1ccc(CNC(=O)C2c3ccccc3C(=O)N3CCc4ccccc4C23)o1 (stereo not given),.,.,.,?,31.6µM,.
CC[C@H](CO)Oc1cc(NCc2ccc(Cl)c(Cl)c2)c2ncn(C(C)C)c2c1,.,32µM,.,/,/,.
O=C(NN1C(=O)c2ccccc2C1=O)C1C2CCCCC21 (stereo not given),.,.,.,.,2.8µM,.
O=C(O)[C@H](Cc1ccccc1)NC(=O)N1CCOCC1,.,.,.,.,50µM,.
Cc1ccc(-n2cnc3cc(C(=O)NCc4ccc(F)cc4)ccc32)c(C)c1,.,?,.,.,.,/
Cc1ccc(/C([O-])=C(/C(=S)NCc2ccccc2)[n+]2cccc(CO)c2)cc1[N+](=O)[O-],.,?,.,?,28µM,.
C=CCn1c(=O)c2c(nc(-c3ccccc3)n2C)n(C)c1=O,/,/,/,/,.,/
O=c1ccc2ccc(O)c(O)c2o1,/,/,/,/,0.84µM,/
COc1ccccc1N(Cc1cc(=O)[nH]c2ccccc12)C(C)=O,.,.,.,.,?,/
COc1cccc(C2=NN(C(C)=O)C(c3cn(-c4ccccc4)nc3-c3cccs3)C2)c1 (stereo not given),.,.,.,.,.,/
COc1ccc2nc3ccccc3nc2c1N,40µM,40µM,?,28µM,1µM,?
CC(=O)c1cccc(OC(=O)c2ccc3c(=O)n4c(nc3c2)CCC4)c1,.,.,.,.,7.1µM,.
COc1ccccc1CNc1nc2c(S(=O)(=O)c3ccccc3)nnn2c2ccc(Cl)cc12,.,.,.,.,.,/
COc1ccc(C(=O)NC(=O)COC(=O)c2ccc3ncsc3c2)cc1,/,/,/,56µM,.,?
CCN(c1ccccc1)S(=O)(=O)c1c(C)nc2scc(C)n2c1=O,.,.,.,.,.,/
O=C1CCCN2N=C(SCC(=O)Nc3ccc(OC(F)(F)F)cc3)SC2=N1,.,.,.,.,.,/
Clc1ccc(-c2ccc(C=Nc3ccc(N4CCOCC4)cc3)o2)cc1,.,.,.,.,.,.
C[C@@H]1NC(=O)[C@H](CCCN=C(N)N)NC(=O)c2cc([N+](=O)[O-])cc(I)c2OCC[C@@H](C(N)=O)NC1=O,/,/,/,?,32µM,.
O=C(CSc1nnc(-c2ccc(O)cc2)o1)N1CCOCC1,.,.,8.9µM,.,.,.
Cc1cc(C)nc(Nc2ccc(N3CCCC3)cc2)n1,?,35µM,.,28µM,?,/
Cc1c(C(C)(C)C)c(C=S)n2ccccc12,?,50µM,.,.,4µM,/
SMILES,HP1b binding inh,JMJD2A Tudor inh,GLS inh,BAZ2B inh,G9a block,L3MBTL1 inh
Cc1cc(C)n(-c2nc(C)c(C)c(=O)n2CC(=O)Nc2cccc([N+](=O)[O-])c2)n1,.,?,.,.,6.3µM,/
Cn1ncc(Br)c1C(=O)NC(=S)N1CCN(c2ccccn2)CC1,.,.,.,.,?,.
CCOc1cc(Br)cc(/C=N/NC(=O)c2cccnc2)c1O,.,39.8µM,.,28.2µM,.,?
Nc1[nH][nH]c(=O)c1N=Nc1ccccc1,.,.,?,/,/,/
CCOc1ccc(CCNC(=O)NCc2noc3ccc(C)cc23)cc1,.,.,.,.,.,/
CCOCCCNC(=O)c1cc2c(s1)-c1ccccc1SC2,.,.,.,.,10µM,/
Cn1c(=O)n(C)c2cc(/C=C3/SC(=O)N(CC(=O)N4CCOCC4)C3=O)ccc21,.,.,.,50µM,.,.
COc1ccc(/C=C/C(=O)c2ccc3ccccc3c2O)cc1CN1CCOCC1,?,?,.,14µM,6.3µM,.
Cc1ccc(/C=N/n2c(-c3ccccc3)n[nH]c2=S)cc1,.,79µM,?,.,1.1µM,.
c1cncc(-c2nc(NCCCn3ccnc3)c3ccccc3n2)c1,.,20µM,.,10µM,.,/
COc1cc(C(c2sc3nc(C)nn3c2O)N2CCN(c3ccccc3)CC2)cc(OC)c1OC (stereo not given),.,.,.,.,.,.
CC1C(=O)N2CCCc3cc(S(=O)(=O)N4CCC(C(N)=O)CC4)cc1c32 (stereo not given),.,.,.,?,13µM,/
Cc1ccc(C(=O)OCCN(C)Cc2ccccc2)cc1,.,.,.,.,.,.
CC(=O)N1N=C(c2ccccc2)CC1c1ccccc1[N+](=O)[O-] (stereo not given),.,.,.,.,.,.
O=C(NC(=S)Nc1cc(C(F)(F)F)ccc1Cl)c1ccccc1,.,.,.,.,.[0.501 µM],.
NS(=O)(=O)c1ccc(S(=O)(=O)N2CCN(c3nc(-c4cccs4)nc4ccccc34)CC2)cc1,.,.,/,/,/,/
COc1cccc(CNC(=O)c2c3c(nc4ccccc24)C(=O)N(C2CCCCC2)C3)c1,.,.,.,.,.,/
CC(NS(=O)(=O)c1ccc(Br)cc1)C(=O)NCCc1ccccc1 (stereo not given),.,.,.,.,40µM,.
Cc1ccnc(NC(c2ccncc2)c2c(C)[nH]c3ccccc23)c1 (stereo not given),.,.,.,?,10µM,.
O=C(CSc1cccc[n+]1[O-])c1ccccc1Br,.,.,.,.,0.5µM,.
O=C(CCN1CCOCC1)NNC(=S)NC(=O)c1ccc(Br)cc1,.,?,.,.,7.94µM,.
